# Screens: PubChem, National Center for Advancing Translational Sciences (NCATS)
# Shiga inhibitor – Shiga toxin inhibition; Vero cells, Shiga toxin protein synthesis inhibition reporter; inhibition, % at 38.7 µM; 9.2% of 290,000 active; in the data active = inhibition mostly above about 28%, no sharp cut-off; inactive = mostly below about 43%
# Cycloheximide cs – counter-screen for Shiga toxin inhibitors: cycloheximide protein synthesis inhibition | cell reporter, cycloheximide protein synthesis inhibition counterscreen | max response, % | 12% of 300,000 active | AID 2314; in the data active = max response mostly above about 13%, no sharp cut-off; inactive = mostly below about 14%; also: read at 38.3 µM for the half of the compounds with a filed dose
# Pf growth 48h – P. falciparum growth inhibition at 48 hours (one generation); 5.9% of 310,000 active; AID 504832; Potency, µM (highest dose often 28.7 µM), usual class: inhibitors; P. falciparum luciferase growth in erythrocytes, 48 h
#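 Luciferase-expressing parasites in RBCs, 2% Hct / 0.1% parasitemia final; RPMI 1640 + 0.5% Albumax; 37 C, 5% CO2, one generation; luminescence read-out, lower signal = inhibition.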
# HCMV inh – inhibitors of human cytomegalovirus | HFF cells, HCMV-luciferase reporter, 72 h; hits give low values | activity change, negative = inhibition, % at 57.5 µM | 4.5% of 410,000 active; in the data active = activity change below about -60%; inconclusive = no clear call, values can overlap the other calls; inactive = above about -39%
#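 Inhibition of viral replication was scored as loss of reporter luminescence in HFFs infected with HCMV-luciferase (MOI 1 PFU/cell) for 72 h; compounds tested at 2 doses, normalized to buffer and Salinomycin controls.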
# HCV inhibitor – HCV inhibition | Huh7.5.1 HCVcc-Cre infection, luciferase reporter, 44 h | Potency, µM (highest dose often 41.8 µM), actives largely listed as inhibitors | 3.4% of 340,000 active | AID 651820
#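 Whole-lifecycle infectious HCVcc-Cre system; cells 1,000/well, compound then virus (~0.5 moi) added 4 h after plating, 44 h culture. Luciferase read 15 sec following 15 min substrate incubation, room temp.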
# Pf growth 96h – inhibits malaria parasite growth, 96 h; P. falciparum luciferase reporter growth, 96 h; Potency, µM (series often up to 28.7 µM), hits mostly inhibitors; 6.9% of 320,000 active; AID 504834
#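 Compounds incubated with erythrocytes infected by luciferase-expressing P. falciparum (2% hematocrit, 0.05% parasitemia final) for 96 hours, 37 C in 5% CO2. Growth inhibition scored as decreased luciferase luminescence.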
# Numbers stand for hits; 0 = inactive; ? = inconclusive; - = not tested or not shown; [ ] = another dose, or the depositor's remark. An excerpt weighted towards active compounds, which were near 21% of everything screened. Unless noted, calls follow the shape of the dose curve; as a rule, active = well fitted inhibition curve with a large enough effect; inconclusive = small, poorly fitted or top-dose-only effect, or another doubt; inactive = no such curve, though single readings can be large or run the other way.
SMILES,Shiga inhibitor,Cycloheximide cs,Pf growth 48h,HCMV inh,HCV inhibitor,Pf growth 96h
Cc1ccc(NS(=O)(=O)c2cccc(C(=O)NCCCN3CCCC3=O)c2)cc1,-,-,?,-101,0[8.37 µM],?
CCc1ccc(C(C(=O)NC2CCCC2)N(C(=O)c2csnn2)C2CC2)cc1 (stereo not drawn),0,0,0,0,0,?
CNc1ccccc1C(C)(C)c1cc(-c2cc(C)cc(C)c2)no1,0,0,?,0,?,9.3µM
CNS(=O)(=O)c1cc(NC(=O)c2cncn2-c2ccccc2)ccc1C,0,0,0,0,0,0
CN(C)CCN1CCN(C2CN(C3CCCCC3)S(=O)(=O)C2)CC1 (stereo not drawn),-,-,-,0,-,-
Cc1ccc(-n2c(C)nc3cc(Cl)ccc3c2=O)nc1,63.1,28.2,0,0,0,0
CN1C2C(Br)CCCCN2c2ccc(F)cc2S1(=O)=O (stereo not drawn),0,0,0,0,0,0
O=C(CSCc1ccc(Br)cc1)NCCc1ccccc1,0,0,0,0,0,0
Cn1c(=NC(=O)c2ccccc2[N+](=O)[O-])sc2cc(S(C)(=O)=O)ccc21,50.5,64.2,0,0,?,0
COc1cc(C2C(=O)c3ccccc3C2=O)ccc1O,-,59,0,0,0,0
Cc1ccc(C(=O)O/N=C(\c2ccccc2)c2ccncc2)cc1,0,0,0,0,0,?
N#Cc1nc(-c2ccc(OCc3ccccc3)cc2)oc1NCc1ccco1,0,0,0,0,?,0
Cc1ccc(NC(=O)CN(C)CC(=O)N(C)Cc2ccccc2)cc1,-,-,?,0,0,0
Cc1ccc(S(=O)(=O)c2nnn(CC(=O)Nc3ccccc3C)c2N)cc1,-,-,-,0,-,-
COc1ccc(NC(=O)C(=S)N2CCCC2)cc1,0,30,0,0,0,?
O=C1CC(c2nc3ccccc3n2CCCOc2ccccc2)CN1c1ccc(F)cc1 (stereo not drawn),-,-,-,0,-,-
COc1cc(NC(=O)CCc2nnc3ccc(N4CCN(c5cccc(OC)c5)CC4)nn23)cc(OC)c1,0,0,0,0,0,3.3µM
Cc1ccc(Nc2ncnc3c2cnn3-c2ccc(C)cc2)cc1,-,-,-,0,-,-
O=C(Nc1cnn(Cc2ccc(Cl)c(Cl)c2)c1)C12CC3CC(CC(C3)C1)C2,0,0,13µM,0,?,7.4µM
COc1ccc(CNc2cc(-c3ccc(OC)cc3)nc3nncn23)cc1,-,-,-,0,-,-
CC1CCCCN1c1nnc(NC(=O)Nc2ccccc2F)s1 (stereo not drawn),-,-,-,0,-,-
Cc1cccc(S(=O)(=O)Nc2ccc(-c3nc4ccc(C)cc4s3)cc2)c1,74,83,0,0,0,0
Cc1cccc(NC(=O)Cn2c(=O)n(CCC(=O)N3CCc4ccccc4C3)c(=O)c3ccccc32)c1,-,-,-,0,-,-
COC(=O)CNc1c(-c2ccccn2)nc2ccc(Br)cn12,49,36,0,0,0,0
CC(=O)NCc1ccc(-c2csc(-c3cccs3)n2)cc1,86,21,0,0,?,0
SMILES,Shiga inhibitor,Cycloheximide cs,Pf growth 48h,HCMV inh,HCV inhibitor,Pf growth 96h
COc1ccc(N2CCC[C@H]2/C=C/C(=O)OC(C)(C)C)cc1,-,-,-,0,-,-
CC(=O)OC(C)(C)/C=C/C(=O)C(C)(O)C1C(O)CC2(C)C3CC=C4C(CC(O)C(=O)C4(C)C)C3(C)C(=O)CC12C (stereo not drawn),-,-,-,-98,?,-
C[C@@]12CCCO[C@@]13C=CC(=O)C=C3CCC2,-,-,-,0,-,-
C#CCOCCOCCOCCNc1nc(N2CCN(C(=O)[C@H](C)n3cc(CCCN=C(N)N)nn3)CC2)nc(N2CCN(C(=O)[C@H](CCCCN)n3cc(CCCC)nn3)CC2)n1,0,0,?,-,0[8.37 µM],12µM
Fc1ccc(-c2csc(NC3=NCCC3)n2)cc1,109.3,21.4,0,0,?,0
COc1ccc(CNC(=O)c2cc3sccc3n2C)cc1,-,-,-,0,-,-
CCOc1ccc(N(CC)S(=O)(=O)N2CCCC(C(=O)Nc3cc(Cl)ccc3C)C2)cc1 (stereo not drawn),-,-,-,0,-,-
CCOC(=O)c1c(C)oc2nc(C)nc(NCc3ccc(OC)cc3)c12,-,-,-,0,-,-
CC(C)(C)NCC(=Cc1ccccc1)C(=O)c1ccccc1,-,-,-,-98,?,-
O=C(Nc1c(Cl)ccc2nsnc12)c1ccc([N+](=O)[O-])o1,51.3,41.2,?,-105.8,?,?
CCCOc1ccc(Cc2c(Cl)nc(SC)nc2N(C)C)cc1,0,0,0,-67,?,?
Cc1ccc(NC(=O)c2nnn(Cc3cccc(C(F)(F)F)c3)c2N)c(C)c1,-,-,-,0,-,-
COc1cccc(NC(=O)c2cccnn2)c1,0,21,0,0,0,?
Cc1ccc(N/N=C(\C#N)C(N)=S)c(C)c1,0,13,0,0,0,?
Cc1ccc(-n2nc(C)c3c(C)cc(=O)n(CC(=O)Nc4ccc(Br)cc4F)c32)cc1,-,-,-,0,-,-
CN(Cc1cccs1)C(=O)Cc1csc(-c2ccccc2)n1,69,47,0,0,0,0
CCN1CCN(c2ccc(N3CCN(C(=O)c4ccc(Br)o4)CC3)nn2)CC1,-,-,0,0,0,0
COc1cccc(CSc2nc3cc4c(cc3cc2C)OCCO4)c1,0,0,0,0,?,5.86µM
CCn1c(/N=C/c2ccc(OC)cc2O)nc2ccccc21,0,0,0,0,0,?
O=S(=O)(NCCC1=CCCCC1)c1ccc(F)cc1,0,0,0,0,0,0
O=C(CSCc1ccc(F)cc1)N1CCc2c([nH]c3ccccc23)C1c1ccccc1 (stereo not drawn),-,-,-,0,-,-
COc1ccc(-c2csc(NC(=O)c3cc(C)oc3C)n2)cc1OC,0,0,?,0,?,?
CCc1cc2c(=O)c(-c3cscn3)coc2cc1OC,101,0,0,-,-,0
O=S(=O)(Nc1ccc(O)c(CN2CCCCC2)c1)c1ccccc1,0,0,?,0,0,0.59µM
Cc1ccc(-n2nc(-c3ccccc3)c3cnc4cc5c(cc4c32)OCO5)cc1C,-,-,-,0,-,-
C(=C\c1nc(N2CCCCCC2)c2ccccc2n1)/c1ccccc1,35.7,23.4,0,?,?,0
CCN(CC)S(=O)(=O)c1ccc(C(=O)NCCN(C)C)cc1,0,0,0,0,0,0
